PostGolgi yeast = growth inhibition of a yeast mutant, post-Golgi transport screen | AID 739 | inhibition, % at 10 µM | 0.9% of 98,000 active | post-Golgi transport phenotypic cell assay;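 further: yeast cells grown in 1536-well plates; yeast grown about 18 h at 30C before absorbance read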
CYP2C9 inhib = human CYP2C9 inhibition | P11712 | CYP2C9 Supersomes, luciferin-H conversion, luminescence | inhibition, % at 5 µM | 20% of 96,000 active;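 active means blocking of liver enzyme CYP2C9 beyond about 50% at 5 µM, limit read from the data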
CYP2C19 inh = inhibitors of human CYP2C19. 21% of 96,000 active. inhibition, % at 5 µM. CYP2C19 Supersomes, luciferin-H EGE luminescence, 30 min. P33261. AID 778;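 active means CYP2C19 inhibition above a set limit at 5 µM in the primary screen, cut at about 50% in these data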;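 further: plate controls were negative control wells for no effect and 2.5 mM tranylcypromine positive control for full effect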
Target sequence (P33261 whole entry, looked up): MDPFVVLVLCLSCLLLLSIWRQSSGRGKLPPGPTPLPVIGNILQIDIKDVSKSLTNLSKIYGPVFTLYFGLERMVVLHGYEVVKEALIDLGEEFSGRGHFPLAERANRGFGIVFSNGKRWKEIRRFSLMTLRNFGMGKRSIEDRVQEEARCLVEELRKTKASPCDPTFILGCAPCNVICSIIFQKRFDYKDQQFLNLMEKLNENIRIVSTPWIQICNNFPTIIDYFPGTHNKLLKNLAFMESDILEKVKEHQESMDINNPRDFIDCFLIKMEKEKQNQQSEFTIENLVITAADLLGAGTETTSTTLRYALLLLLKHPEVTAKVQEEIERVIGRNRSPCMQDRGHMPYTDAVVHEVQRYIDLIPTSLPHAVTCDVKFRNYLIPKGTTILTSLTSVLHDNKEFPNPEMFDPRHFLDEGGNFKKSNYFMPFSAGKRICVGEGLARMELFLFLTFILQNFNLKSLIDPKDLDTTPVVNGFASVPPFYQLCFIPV
CYP2C19 activ = increases human CYP2C19 enzyme activity; recombinant CYP2C19, luciferin-H EGE luminescence; hits give high values; 0 = fully inhibited enzyme, 1 = untreated enzyme; activation factor at 5 µM; 96,000 tested, under 10 active;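 active means activation factor of at least 2 at 5 µM in the primary screen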;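 further: 0 = wells with 2.5 mM tranylcypromine and 1 = vehicle-only wells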
CYP2C9 act = CYP2C9 (human) activation. P11712. recombinant CYP2C9, luciferin-H conversion, luminescence; hits give high values; factor 1 = untreated enzyme, 0 = blocked. activation factor at 5 µM. 1.4% of 96,000 active;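 active means activation factor of 2 or more for CYP2C9 at a 5 µM dose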;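 further: 0 = sulfaphenazole-blocked wells and 1 = vehicle-only wells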
PostGolgi ctrl = inhibits growth of the yeast control strain; efflux-deficient yeast background strain, growth absorbance A615, 16 h; inhibition, % at 10 µM; 5% of 98,000 active; AID 738
The depositor's hits bear a star; / = not tested or not shown. An excerpt weighted towards active compounds, which were near 32% of everything screened. Unless noted, no stated cut-off is given here; in the data, active means inhibition above about 30%; inactive means the rest.

SMILES	PostGolgi yeast	CYP2C9 inhib	CYP2C19 inh	CYP2C19 activ	CYP2C9 act	PostGolgi ctrl
O=C(COc1ccc(Cl)cc1Cl)NNC(=S)Nc1ccc(F)cc1	4	41	46	0.5	0.6	38*
COc1ccc(S(=O)(=O)NC2CC3CCC2C3)cc1Cl (stereo unspecified)	81*	-60	47	0.5	1.6	95*
O=C(NCc1cn(-c2ccccc2)nc1-c1ccccc1)c1cc([N+](=O)[O-])cc([N+](=O)[O-])c1	-5	67*	31	0.7	0.3	0
Cc1cccc(NC(=O)Cn2c(C)c(C#N)c3ccccc32)c1C	-4	87*	87*	0.1	0.1	2
COc1cc(C)c(S(=O)(=O)Nc2ccccc2F)cc1C	-13	52*	88*	0.1	0.5	14
C=CCN(C1CCCCC1)S(=O)(=O)c1ccc2c(c1)oc(=O)n2C	-4	20	40	0.6	0.8	13
Cc1ccccc1S(=O)(=O)c1c(C)cc(C)n(CC(C)C)c1=O	-1	81*	82*	0.2	0.2	11
O=C(Cn1c(=O)oc2cc(S(=O)(=O)N3CCCCCC3)ccc21)NC1CCCCC1	-7	12	2	1	0.9	10
COC(=O)C1=C(C)N=C2SC(C#N)=C(N)N2C1c1cccc(OC)c1 (stereo unspecified)	-2	92*	96*	0	0.1	16
COc1ccc(Cl)cc1NC(=O)C(=O)NC1CCCCCC1	-2	-30	5	1	1.3	1
CCn1nc(NC(=O)c2cccnc2)c2cc3ccccc3nc21	2	62*	32	0.7	0.4	5
CCCCN1C(=O)C(NC(=O)CC(C)C)(C(F)(F)F)C2=C1CC(C)(C)CC2=O (stereo unspecified)	3	-3	1	1	1	5
CC1CN(C2CCN(C(=O)COc3ccc(Cl)cc3)CC2)CC(C)O1 (stereo unspecified)	-1	3	9	0.9	1	18
CN1CCN(c2nc3c(c(=O)n(C)c(=O)n3C)n2CC(=O)C23CC4CC(CC(C4)C2)C3)CC1	2	-21	-11	1.1	1.2	3
CCC(=O)Nc1nc2c(OC)ccc(C)c2s1	-10	/	/	/	/	7
COC(=O)CSc1nc2sc(C)c(C)c2c(=O)n1C	-3	35	22	0.8	0.7	23
CCOC(=O)N1CCN(C(=O)COc2ccc(S(=O)(=O)NCC(C)C)cc2C)CC1	-1	62*	18	0.8	0.4	4
COc1cc(OC)cc(C(C)=O)c1	-6	5	-2	1	0.9	0
CCOc1ccccc1C(=O)NCCCN1CCN(CCCNC(=O)c2ccccc2OCC)CC1	-3	-19	-4	1	1.2	-2
O=C(NCCC1=CCCCC1)C1CCCN(S(=O)(=O)c2cccc3cccnc23)C1 (stereo unspecified)	-19	-286	73*	0.3	3.9*	7
CCOC(=O)c1[nH]nc(-c2c(O)cc(C)cc2O)c1-c1csc(C)n1	-1	11	23	0.8	0.9	12
O=C(NC(=S)Nc1nc2c(s1)CSc1ccccc1-2)c1ccccc1	-7	29	12	0.9	0.7	8
COc1cc(S(=O)(=O)Nc2ccccc2C)ccc1Cl	-6	-98	100*	0	2*	20
COc1ccc(CSc2nnc(C)n2N)cc1Br	-4	-1	38	0.6	1	8
Cc1ccc(-c2cc(C(F)F)nc(N3CCC(C)CC3)n2)cc1	10	55*	12	0.9	0.5	2
SMILES	PostGolgi yeast	CYP2C9 inhib	CYP2C19 inh	CYP2C19 activ	CYP2C9 act	PostGolgi ctrl
O=C(CSc1nnc(COc2ccccc2)n1-c1ccccc1)c1cccs1	-2	97*	98*	0	0	41*
COc1cccc2cc(C(=O)CC3(O)C(=O)N(Cc4ccccc4)c4ccccc43)c(=O)oc12 (stereo unspecified)	13	2	3	1	1	4
CCOC(=O)CSc1nnc(-c2ccccc2OC)o1	-4	-95	36	0.6	2*	23
NC(=O)c1ccc(C(F)(F)F)n(Cc2c(Cl)cccc2Cl)c1=O	7	20	28	0.7	0.8	34*
CC1CN=C(c2cccn2Cc2ccc(F)cc2Cl)O1 (stereo unspecified)	11	2	42	0.6	1	32*
Cc1cc(NC(=O)C2C3C(=O)N(Cc4ccc(Cl)cc4)C(C(=O)NCc4ccccc4)C34C=CC2(C)O4)no1 (stereo unspecified)	-2	83*	40	0.6	0.2	13
Cc1cc(C)c(-c2noc(C(=O)OC(C)(C)C)c2C(=O)OC(C)(C)C)c(C)c1	5	12	16	0.8	0.9	-2
O=C(NCc1cc(C(F)(F)F)cc(C(F)(F)F)c1)C1CC(c2cccc([N+](=O)[O-])c2)=NO1 (stereo unspecified)	-4	-22	-4	1	1.2	-5
N#Cc1cc(-c2ccccc2)cnc1Sc1ccc(Cl)cc1	2	14	9	0.9	0.9	12
Cn1c(CNc2ccccc2O)nc2ccccc21	-3	13	70*	0.3	0.9	7
Cc1ccc2cc(C(c3nnnn3C(C)(C)C)N3CCCCCC3)c(=O)[nH]c2c1 (stereo unspecified)	2	65*	32	0.7	0.3	14
O=c1[nH]nc(Sc2ncnc3sccc23)n1CCc1ccccc1	-3	25	80*	0.2	0.8	12
Cc1ccsc1/C=N/NC(=O)c1sccc1C	-4	9	10	0.9	0.9	5
COc1cc2cc(CN(C(=O)NC3CCCCC3)C3CCCC3)c(=O)[nH]c2cc1OC	8	6	-3	1	0.9	1
CCOCc1nnc(NC(=O)c2ccco2)s1	-4	-9	-8	1.1	1.1	8
CCCS/C(N)=N/N=C/c1ccccc1O	-9	59*	79*	0.2	0.4	14
N/C(Cc1ccc(Cl)cc1)=N\OC(=O)c1ccccc1	-1	63*	66*	0.3	0.4	45*
Cc1ccc(C(C)NC(=O)c2cc(C)oc2C)cc1 (stereo unspecified)	2	49	77*	0.2	0.5	33*
COc1cc(Br)cc(-c2nc3c(c(=O)[nH]c(=O)n3Cc3ccccc3)n2C)c1O	2	29	23	0.8	0.7	17
CCNc1nc(NCC)nc(C(=O)OCCO)n1	3	-10	8	0.9	1.1	2
COc1ccc(CNC(=O)Cn2cnc3c(=O)n(C)c(=O)n(C)c32)cc1	2	-24	-14	1.1	1.2	0
CCOc1ccc(Br)cc1/C=N/O	-5	3	8	0.9	1	7
CCN1CCN(C(c2ccc(OC)c(OC)c2)c2nnnn2C(C)(C)C)CC1 (stereo unspecified)	7	-3	-13	1.1	1	14
Cc1ccc(S(=O)(=O)N2c3cc(C)ccc3OCC2C(C)(C)C)cc1 (stereo unspecified)	-23	50*	4	1	0.5	2
